Results on 28 compounds are retold here after PubChem BioAssay.

The structures appear in SMILES notation. Calls of active or inactive are those of the source.

In the first experiment the target is Luciferin 4-monooxygenase (Photinus pyralis) (UniProt P08659). The experiment can be described thus: firefly luciferase enzyme inhibitors, primary screen, biochemical, luminescence, purified enzyme, 2006 set (AID 1141).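 Further: cell-free assay with purified firefly luciferase at 100 ng per well in PBS; test concentration not given here.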 The settings on record: SteadyGlo luminescence, 30 min, higher = more signal, called active from +8 up or from −8 down.
Sequence of Luciferin 4-monooxygenase (Photinus pyralis) (P08659 whole entry, looked up): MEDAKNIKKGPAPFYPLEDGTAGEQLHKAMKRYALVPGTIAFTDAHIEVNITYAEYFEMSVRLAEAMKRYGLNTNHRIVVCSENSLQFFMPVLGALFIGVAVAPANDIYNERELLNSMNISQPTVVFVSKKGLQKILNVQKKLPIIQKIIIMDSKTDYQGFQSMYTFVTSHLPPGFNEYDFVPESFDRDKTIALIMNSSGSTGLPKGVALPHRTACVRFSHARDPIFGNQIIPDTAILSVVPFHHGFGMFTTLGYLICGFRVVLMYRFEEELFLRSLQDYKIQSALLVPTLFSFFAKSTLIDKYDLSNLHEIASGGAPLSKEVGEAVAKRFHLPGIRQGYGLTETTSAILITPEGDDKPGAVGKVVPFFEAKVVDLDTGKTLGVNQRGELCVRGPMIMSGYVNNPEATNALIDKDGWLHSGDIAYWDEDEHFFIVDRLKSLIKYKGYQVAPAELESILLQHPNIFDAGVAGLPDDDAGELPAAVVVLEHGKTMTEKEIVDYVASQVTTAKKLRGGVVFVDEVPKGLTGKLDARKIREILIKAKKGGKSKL
For `C[C@@H](c1ccccc1)N1C(=O)[C@H]2[C@H]3[C@H](O)[C@H](O)CC(=NO[C@@H]4O[C@H](CO)[C@@H](O)[C@H](O)[C@H]4O)[C@H]3CC[C@H]2C1=O`, the z-score was 0.491 (inactive). As for `CCOC(=O)CCN1C(=O)[C@H]2[C@H]3[C@H](O)[C@H](O)CC(=NOCc4ccccc4)[C@H]3CC[C@H]2C1=O`, the z-score was 0.563 (inactive). Consider `CO[C@H]1COC(=O)[C@@H](C)COC(=O)[C@H](COCc2ccccc2)NC(=O)CC=C[C@H]1C`, for which the z-score is -0.949 (inactive). Same read-out and setting: the same measure for `COc1cccc([C@H]2Oc3ccc(OC)cc3C(=NO[C@@H]3O[C@H](COC(C)=O)[C@@H](OC(C)=O)[C@H](OC(C)=O)[C@H]3OC(C)=O)[C@@H]2O)c1`: 0.713 (inactive); for `CCOC(=O)[C@H](CC(C)C)NC(=O)CCC1CC(OC(=O)NCc2ccc3c(c2)OCO3)CC2(CCCC(COC(=O)NCc3cccc(C(F)(F)F)c3)O2)O1` (stereo partly drawn): 0.679 (inactive). Turning to `CCN1C(=O)[C@H]2[C@H]3[C@H](O)[C@H](O)CC(=NOCC(C)C)[C@@H]3CC[C@H]2C1=O`, the z-score is 0.887 (inactive). As for `COC(=O)[C@H](C)NC(=O)CCC1CC(OC(=O)NCCc2ccc(F)cc2)CC2(CCCC(COC(=O)NCCC(C)C)O2)O1` (stereo partly drawn), the z-score is -0.447 (inactive). Same read-out and setting: in the case of `C=CC[C@@H]1C=C[C@H](ON=C(C)CCN2CCc3nc(-c4ccccc4)c(-c4ccccc4)cc3C2)[C@@H](CO)O1` it was -0.118 (inactive).

In another experiment the test system is Wnt5a (protein binding on small-molecule microarray). Nature of the experiment: Wnt5a binders on small-molecule microarray, primary screen, biophysical, 635/667 nm fluorescence (AID 1142).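 Further: fluorescence read at 667 nm with signal to noise per printed feature.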 The settings on record: 635 nm fluorescence, higher = more signal.
Regarding `CC(C)[C@@H](OCc1ccccc1)[C@H](C)C=NOC[C@@H](O)COCc1ccco1`, the composite z-score is -0.304.

The compound `CC(C)(C)N1C(=O)[C@H]2[C@H]3[C@H](O)C=CC(=O)[C@@H]3CC[C@H]2C1=O` yielded a composite z-score of 0.307. The same measure, in the same setting: the same measure for `CCOC(=O)[C@H](CC(C)C)NC(=O)CCC1CC(OC(=O)NCc2cccc3ccccc23)CC2(CCCC(COC(=O)NCCOC)O2)O1` (stereo partly drawn): 0.238. In the case of `Cc1ccc(S(=O)(=O)n2c3ccccc3c3nnc(C(=O)c4ccccc4)nc32)cc1`, the composite z-score is 0.19. Still for that read-out and setting: in the case of `CCN1C(=O)[C@H]2[C@H]3[C@H](O)[C@H](O)CC(=NOC[C@H]4O[C@H](c5ccccc5)C=C[C@@H]4Oc4ccc(OC)cc4)[C@@H]3CC[C@H]2C1=O` it was 0.353; in that of `Cc1cc2c(c(=O)o1)[C@@H](O)[C@H]1O[C@H]1C2=O`, 0.149.

In the case of `C#CCCCON=C1C[C@@H](O)[C@@H](O)[C@@H]2[C@@H]3C(=O)N(c4cccc(Oc5ccccc5)c4)C(=O)[C@@H]3CC[C@H]12`, the composite z-score was -0.591. Regarding `CC(CCN1CCc2nc(-c3ccccc3)c(-c3ccccc3)cc2C1)=NOC[C@@H](O)[C@H]1O[C@@H]2OC(C)(C)O[C@@H]2[C@H]1O`, the composite z-score was found to be 0.19. Same read-out and setting: in the case of `CC(CCN1CCc2nc(-c3ccccc3)c(-c3ccccc3)cc2C1)=NOC[C@@H](O)COCc1ccco1` it was 0.133; in that of `CSCC[C@@H]1NC(=O)CC=C[C@@H](C)COC(=O)[C@@H](C)COC1=O`, -0.0993. Regarding `CC(=O)Nc1ccc([C@@H]2N[C@H](C(=O)O)CC[C@H]2C)cc1`, the composite z-score was 0.101. Still for that read-out and setting: the same measure for `C#CCCCON=C1[C@H]2CCn3c(=O)n(-c4ccccc4)c(=O)n3[C@H]2[C@H](O)[C@@H]2O[C@H]12`: 0.0823. On to `COC(=O)[C@@H]1CC[C@H](C)[C@@H](c2ccc(C)cc2)N1C(=O)c1ccc(C=NOC[C@@H](C)[C@H](OCc2ccccc2)C(C)C)cc1`, for which the composite z-score was determined as 0.156. `CCOC(=O)[C@H](Cc1ccccc1)NC(=O)CCC1CC(OC(=O)NCc2cccc3ccccc23)CC2(CCCC(COC(=O)NCCC(C)C)O2)O1` (stereo partly drawn): the composite z-score is -0.0404. `C=CC[C@@H]1C=C[C@H](ON=C2[C@H]3CCn4c(=O)n(-c5ccccc5)c(=O)n4[C@H]3[C@H](O)[C@@H]3O[C@H]23)[C@@H](CO)O1` returned a composite z-score of 0.132. Same read-out and setting: the same measure for `CCOC(=O)[C@H](CC(C)C)NC(=O)CCC1CC(OC(=O)NCc2cccc3ccccc23)CC2(CCCC(COC(=O)NCCOc3ccccc3)O2)O1` (stereo partly drawn): 0.746; for `C[C@@H](c1ccccc1)N1C(=O)[C@H]2[C@H]3[C@H](O)[C@H](O)CC(=NOCc4ccccc4)[C@H]3CC[C@H]2C1=O`: -0.0159; for `CCCNC(=O)OC[C@H]1O[C@H](CCON=C(C)CCN2CCc3nc(CC)c(CC)cc3C2)C=C[C@@H]1Oc1ccc(OC)cc1`: -0.0552.

Take `CCCNC(=O)OC[C@H]1O[C@H](CCON=C(C)C)C=C[C@@H]1Oc1ccc(OC)cc1`: the composite z-score is -0.0092. On the same count and under the same terms, the same measure for `CC(=O)O[C@H]1C2=CO[C@H](C)[C@H]3[C@H]4C5=C([C@H](O)[C@H]6O[C@H]6C5=O)[C@H](OC4C)[C@@]23C(=O)[C@@H]2O[C@@H]21` (stereo partly drawn): 0.25.
